# Positions count from the first letter of the chain named.
# Columns and labels:
# Assay in all cases: yeast three-hybrid, YBZ-1, SC-Leu-His + 0.5 mM 3-AT, 4 days
# Conditions in all cases: tags: N-Gal4 AD-HA kept; label: inside an RPR1-promoter hybrid RNA with tandem MS2 sites; ssRNA
# [1] = target: PUM1 PUF domain R7-LTL (Homo sapiens, UniProt Q14671 828-1176, S1079L;N1080T;E1083L)
# In short: (§1)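 The interaction score is the log change in variant frequency from input to selection. Scores were computed in log2 with a pseudocount of 1 for absent variants, using Illumina sequencing of PCR-amplified repeat regions. The input came from four days on SC-Leu and the selection from four days on SC-Leu-His + 0.5 mM 3-AT. The cells were strain YBZ-1 (LexA–MS2 coat fusion, HIS3 reporter) co-expressing Pumilio-1 PUF domain libraries and matching RNA elements from a centromeric plasmid.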
# [2] = target: PUM1 PUF domain R7-RRF (Homo sapiens, UniProt Q14671 828-1176, S1079R;N1080R;E1083F)
# In short: as §1
# [3] = target: PUM1 PUF domain R3-TRR (Homo sapiens, UniProt Q14671 828-1176, C935T;Q939R)
# In short: as §1
# [4] = target: PUM1 PUF domain R3-SHA (Homo sapiens, UniProt Q14671 828-1176, C935S;R936H;Q939A)
# In short: as §1
# [5] = target: PUM1 PUF domain R4-WSC (Homo sapiens, UniProt Q14671 828-1176, N971W;H972S;Q975C)
# In short: as §1
# [6] = target: PUM1 PUF domain R4-EHL (Homo sapiens, UniProt Q14671 828-1176, N971E;Q975L)
# In short: as §1
# [7] = target: T1, PUM1 PUF domain R6-KWQ (Homo sapiens, UniProt Q14671 828-1176, N1043K;Y1044W)
# T1 sequence: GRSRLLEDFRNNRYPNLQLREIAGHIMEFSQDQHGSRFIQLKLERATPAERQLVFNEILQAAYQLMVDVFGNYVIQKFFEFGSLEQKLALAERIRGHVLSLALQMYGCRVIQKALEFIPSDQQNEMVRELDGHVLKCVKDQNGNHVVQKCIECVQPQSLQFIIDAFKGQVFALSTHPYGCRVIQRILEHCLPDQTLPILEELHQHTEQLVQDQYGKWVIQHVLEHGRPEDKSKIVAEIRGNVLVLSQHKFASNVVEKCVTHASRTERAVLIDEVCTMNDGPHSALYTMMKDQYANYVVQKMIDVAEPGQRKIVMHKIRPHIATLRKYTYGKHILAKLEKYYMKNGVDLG
# In short: as §1
# [8] = target: T2, PUM1 PUF domain R6-LWC (Homo sapiens, UniProt Q14671 828-1176, N1043L;Y1044W;Q1047C)
# T2 sequence: T1 sequence with K216L, Q220C
# In short: as §1
# [9] = target: PUM1 PUF domain R3-TFW (Homo sapiens, UniProt Q14671 828-1176, C935T;R936F;Q939W)
# In short: as §1
# [10] = target: T3, PUM1 PUF domain R6-GFC (Homo sapiens, UniProt Q14671 828-1176, N1043G;Y1044F;Q1047C)
# T3 sequence: T1 sequence with K216G, W217F, Q220C
# In short: as §1
# [11] = target: PUM1 PUF domain R3-VWS (Homo sapiens, UniProt Q14671 828-1176, C935V;R936W;Q939S)
# In short: as §1
# [12] = target: PUM1 PUF domain R3-EWG (Homo sapiens, UniProt Q14671 828-1176, C935E;R936W;Q939G)
# In short: as §1
# [13] = target: PUM1 PUF domain R4-SPC (Homo sapiens, UniProt Q14671 828-1176, N971S;H972P;Q975C)
# In short: as §1
# [14] = target: PUM1 PUF domain R4-SPS (Homo sapiens, UniProt Q14671 828-1176, N971S;H972P;Q975S)
# In short: as §1
# [15] = target: PUM1 PUF domain R5-KYY (Homo sapiens, UniProt Q14671 828-1176, C1007K;R1008Y;Q1011Y)
# In short: as §1
# [16] = target: PUM1 PUF domain R2-AWW (Homo sapiens, UniProt Q14671 828-1176, N899A;Y900W;Q903W)
# In short: as §1
# [17] = target: PUM1 PUF domain R5-FNG (Homo sapiens, UniProt Q14671 828-1176, C1007F;R1008N;Q1011G)
# In short: as §1
# [18] = target: PUM1 PUF domain R5-GNW (Homo sapiens, UniProt Q14671 828-1176, C1007G;R1008N;Q1011W)
# In short: as §1
# [19] = target: PUM1 PUF domain R4-DYA (Homo sapiens, UniProt Q14671 828-1176, N971D;H972Y;Q975A)
# In short: as §1
# [20] = target: PUM1 PUF domain R2-RKG (Homo sapiens, UniProt Q14671 828-1176, N899R;Y900K;Q903G)
# In short: as §1
# PUM1 PUF domain R5-KYY, sequence (Q14671 828-1176 C1007K/R1008Y/Q1011Y): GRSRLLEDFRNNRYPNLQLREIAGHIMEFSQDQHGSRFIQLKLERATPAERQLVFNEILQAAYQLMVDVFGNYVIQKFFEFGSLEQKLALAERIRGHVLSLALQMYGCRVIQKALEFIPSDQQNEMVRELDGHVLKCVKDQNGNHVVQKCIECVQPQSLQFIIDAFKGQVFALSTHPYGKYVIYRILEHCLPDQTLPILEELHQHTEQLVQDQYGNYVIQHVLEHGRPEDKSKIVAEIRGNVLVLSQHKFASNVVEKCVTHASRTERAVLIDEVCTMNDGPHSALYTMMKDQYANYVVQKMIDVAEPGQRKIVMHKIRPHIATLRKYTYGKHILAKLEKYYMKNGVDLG
# PUM1 PUF domain R4-SPS, sequence (Q14671 828-1176 N971S/H972P/Q975S): as the sequence (Q14671 828-1176 C1007K/R1008Y/Q1011Y) above, with N144S, H145P, Q148S, K180C, Y181R, Y184Q counted along it
# PUM1 PUF domain R3-EWG, sequence (Q14671 828-1176 C935E/R936W/Q939G): as the sequence (Q14671 828-1176 C1007K/R1008Y/Q1011Y) above, with C108E, R109W, Q112G, K180C, Y181R, Y184Q counted along it
# PUM1 PUF domain R4-SPC, sequence (Q14671 828-1176 N971S/H972P/Q975C): as the sequence (Q14671 828-1176 C1007K/R1008Y/Q1011Y) above, with N144S, H145P, Q148C, K180C, Y181R, Y184Q counted along it
# PUM1 PUF domain R7-RRF, sequence (Q14671 828-1176 S1079R/N1080R/E1083F): as the sequence (Q14671 828-1176 C1007K/R1008Y/Q1011Y) above, with K180C, Y181R, Y184Q, S252R, N253R, E256F counted along it
# PUM1 PUF domain R2-AWW, sequence (Q14671 828-1176 N899A/Y900W/Q903W): as the sequence (Q14671 828-1176 C1007K/R1008Y/Q1011Y) above, with N72A, Y73W, Q76W, K180C, Y181R, Y184Q counted along it
# PUM1 PUF domain R5-GNW, sequence (Q14671 828-1176 C1007G/R1008N/Q1011W): as the sequence (Q14671 828-1176 C1007K/R1008Y/Q1011Y) above, with K180G, Y181N, Y184W counted along it
# PUM1 PUF domain R2-RKG, sequence (Q14671 828-1176 N899R/Y900K/Q903G): as the sequence (Q14671 828-1176 C1007K/R1008Y/Q1011Y) above, with N72R, Y73K, Q76G, K180C, Y181R, Y184Q counted along it
# PUM1 PUF domain R5-FNG, sequence (Q14671 828-1176 C1007F/R1008N/Q1011G): as the sequence (Q14671 828-1176 C1007K/R1008Y/Q1011Y) above, with K180F, Y181N, Y184G counted along it
# PUM1 PUF domain R3-VWS, sequence (Q14671 828-1176 C935V/R936W/Q939S): as the sequence (Q14671 828-1176 C1007K/R1008Y/Q1011Y) above, with C108V, R109W, Q112S, K180C, Y181R, Y184Q counted along it
sequence,measurement,setting,value
GGCUAGAACUAGUGGAUCCCCCGGCGCCCGGCGGCUCGAGCCCGGGUAAGUUUAAAUAGUCUGCAUGCCGCCGGGCGCCAUGCCUGCAGGUCGACUCUAGAAAACAUG,binding signal,[1],4.96 log2 enrichment (interaction score)
same,binding signal,[2],4.42 log2 enrichment (interaction score)
GGCUAGAACUAGUGGAUCCCCCGGCGCCCGGCGGCUCGAGCCCGGGUAAGUGUAAAUAGUCUGCAUGCCGCCGGGCGCCAUGCCUGCAGGUCGACUCUAGAAAACAUG,binding signal,[3],1.03 log2 enrichment (interaction score)
same,binding signal,[4],4.29 log2 enrichment (interaction score)
same,binding signal,[5],2.87 log2 enrichment (interaction score)
same,binding signal,[6],3.16 log2 enrichment (interaction score)
same,binding signal,[7],2.54 log2 enrichment (interaction score)
same,binding signal,[8],5.46 log2 enrichment (interaction score)
same,binding signal,[9],4.12 log2 enrichment (interaction score)
same,binding signal,[10],2.74 log2 enrichment (interaction score)
same,binding signal,[11],2.46 log2 enrichment (interaction score)
same,binding signal,[12],3.61 log2 enrichment (interaction score)
same,binding signal,[13],3.42 log2 enrichment (interaction score)
same,binding signal,[14],3.74 log2 enrichment (interaction score)
same,binding signal,[15],1.63 log2 enrichment (interaction score)
GGCUAGAACUAGUGGAUCCCCCGGCGCCCGGCGGCUCGAGCCCGGGUAAGUGCAAAUAGUCUGCAUGCCGCCGGGCGCCAUGCCUGCAGGUCGACUCUAGAAAACAUG,binding signal,[7],5.25 log2 enrichment (interaction score)
GGCUAGAACUAGUGGAUCCCCCGGCGCCCGGCGGCUCGAGCCCGGGUAAGUGUACAUAGUCUGCAUGCCGCCGGGCGCCAUGCCUGCAGGUCGACUCUAGAAAACAUG,binding signal,[5],2.22 log2 enrichment (interaction score)
same,binding signal,[6],1.89 log2 enrichment (interaction score)
same,binding signal,[14],1.66 log2 enrichment (interaction score)
GGCUAGAACUAGUGGAUCCCCCGGCGCCCGGCGGCUCGAGCCCGGGUAAGUGAAAAUAGUCUGCAUGCCGCCGGGCGCCAUGCCUGCAGGUCGACUCUAGAAAACAUG,binding signal,[7],2.19 log2 enrichment (interaction score)
GGCUAGAACUAGUGGAUCCCCCGGCGCCCGGCGGCUCGAGCCCGGGUAAGUCUAAAUAGUCUGCAUGCCGCCGGGCGCCAUGCCUGCAGGUCGACUCUAGAAAACAUG,binding signal,[2],3.82 log2 enrichment (interaction score)
GGCUAGAACUAGUGGAUCCCCCGGCGCCCGGCGGCUCGAGCCCGGGUAAGUGUAAAAAGUCUGCAUGCCGCCGGGCGCCAUGCCUGCAGGUCGACUCUAGAAAACAUG,binding signal,[16],7.76 log2 enrichment (interaction score)
GGCUAGAACUAGUGGAUCCCCCGGCGCCCGGCGGCUCGAGCCCGGGUAAGUGUUAAUAGUCUGCAUGCCGCCGGGCGCCAUGCCUGCAGGUCGACUCUAGAAAACAUG,binding signal,[17],3.1 log2 enrichment (interaction score)
same,binding signal,[18],3.72 log2 enrichment (interaction score)
same,binding signal,[15],2.56 log2 enrichment (interaction score)
GGCUAGAACUAGUGGAUCCCCCGGCGCCCGGCGGCUCGAGCCCGGGUAAGUGUAAGUAGUCUGCAUGCCGCCGGGCGCCAUGCCUGCAGGUCGACUCUAGAAAACAUG,binding signal,[3],1.75 log2 enrichment (interaction score)
same,binding signal,[12],4.81 log2 enrichment (interaction score)
GGCUAGAACUAGUGGAUCCCCCGGCGCCCGGCGGCUCGAGCCCGGGUAAGUGUAACUAGUCUGCAUGCCGCCGGGCGCCAUGCCUGCAGGUCGACUCUAGAAAACAUG,binding signal,[3],5.18 log2 enrichment (interaction score)
GGCUAGAACUAGUGGAUCCCCCGGCGCCCGGCGGCUCGAGCCCGGGUAAGUGUAUAUAGUCUGCAUGCCGCCGGGCGCCAUGCCUGCAGGUCGACUCUAGAAAACAUG,binding signal,[19],7.28 log2 enrichment (interaction score)
same,binding signal,[5],4.12 log2 enrichment (interaction score)
same,binding signal,[13],2.92 log2 enrichment (interaction score)
same,binding signal,[14],2.82 log2 enrichment (interaction score)
GGCUAGAACUAGUGGAUCCCCCGGCGCCCGGCGGCUCGAGCCCGGGUAAGUGUCAAUAGUCUGCAUGCCGCCGGGCGCCAUGCCUGCAGGUCGACUCUAGAAAACAUG,binding signal,[15],3.07 log2 enrichment (interaction score)
GGCUAGAACUAGUGGAUCCCCCGGCGCCCGGCGGCUCGAGCCCGGGUAAGUGUAAAGAGUCUGCAUGCCGCCGGGCGCCAUGCCUGCAGGUCGACUCUAGAAAACAUG,binding signal,[20],4.62 log2 enrichment (interaction score)
same,binding signal,[16],0.42 log2 enrichment (interaction score)
GGCUAGAACUAGUGGAUCCCCCGGCGCCCGGCGGCUCGAGCCCGGGUAAGUGUAAUUAGUCUGCAUGCCGCCGGGCGCCAUGCCUGCAGGUCGACUCUAGAAAACAUG,binding signal,[3],3.68 log2 enrichment (interaction score)
same,binding signal,[12],3.95 log2 enrichment (interaction score)

# — publication PMC8384837, “Expanding the binding specificity for RNA recognition by a PUF domain”
